{"source": "PubChem BioAssay (Tox21)", "note": "Inconclusive results are not listed. More than one record can exist for a structure, and the calls need not agree. Activity calls are given as the source filed them. Calls come from the whole dose curve. % is set by controls: 0 for no effect and ±100 for the full control effect; potency is the fitted concentration of half-maximal effect."}
{"biological_target": "Acetylcholinesterase (Homo sapiens) (UniProt P22303)", "sequence (P22303 whole entry, looked up)": "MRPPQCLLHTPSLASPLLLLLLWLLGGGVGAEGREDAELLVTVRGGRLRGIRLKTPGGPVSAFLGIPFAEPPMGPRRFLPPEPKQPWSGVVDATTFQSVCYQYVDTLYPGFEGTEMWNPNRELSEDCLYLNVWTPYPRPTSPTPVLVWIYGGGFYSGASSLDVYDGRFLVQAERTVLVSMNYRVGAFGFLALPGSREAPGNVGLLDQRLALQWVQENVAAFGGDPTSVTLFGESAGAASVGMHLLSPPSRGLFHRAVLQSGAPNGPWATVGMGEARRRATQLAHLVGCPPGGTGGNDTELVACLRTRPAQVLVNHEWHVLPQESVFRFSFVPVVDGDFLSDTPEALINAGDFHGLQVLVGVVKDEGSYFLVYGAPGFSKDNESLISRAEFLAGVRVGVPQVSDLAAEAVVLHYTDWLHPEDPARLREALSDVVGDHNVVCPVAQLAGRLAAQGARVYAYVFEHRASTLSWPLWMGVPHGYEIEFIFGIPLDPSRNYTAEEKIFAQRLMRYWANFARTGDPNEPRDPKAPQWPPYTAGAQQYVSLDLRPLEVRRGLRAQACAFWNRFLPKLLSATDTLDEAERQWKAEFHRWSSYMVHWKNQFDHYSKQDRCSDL", "assay": "Acetylcholinesterase (AChE) small molecule antagonists: fluorescence cell-based qHTS assay (AID 1347398); note: nearly all actives have a fitted effect of over 50% in size", "conditions": "SH-SY5Y cells; Potency: AChE activity; outcome: AChE activity; series mostly up to 115 µM; activity change, negative = inhibition: at the top concentration", "outline": "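Thiocholine generated from acetylthiocholine by SH-SY5Y cell AChE is detected with Thiolite Green (Ex/Em 490/520 nm) after 40 min at room temperature, following 30 min compound pretreatment at 37 C.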"}
{"smiles": "O=Cc1ccc(Cl)c([N+](=O)[O-])c1", "activity change, negative = inhibition": "-16.8% (inactive)"}
{"smiles": "CCc1oc2ccccc2c1C(=O)c1cc(I)c(O)c(I)c1", "activity change, negative = inhibition": "0.784% [at 53.7 µM] (inactive)"}
{"smiles": "CCOC(=O)c1ccc(N)cc1", "Potency": "inactive"}
{"smiles": "CC(C)OC(=O)CCC(=O)OC(C)C", "activity change, negative = inhibition": "5.09% (inactive)"}
{"smiles": "CCCc1cc(=O)[nH]c(=S)[nH]1", "Potency": "inactive"}
{"smiles": "Nc1ccc(O)c(C(=O)O)c1", "Potency": "inactive"}
{"smiles": "CC1=CC(C)(C)Nc2ccccc21", "Potency": "inactive"}
{"smiles": "CCSC(=O)N(CC(C)C)CC(C)C", "activity change, negative = inhibition": "3.43% (inactive)"}
{"smiles": "NC(N)=NS(=O)(=O)c1ccc(N)cc1", "activity change, negative = inhibition": "8.14% [at 53.7 µM] (inactive)"}
{"smiles": "O=C(O)CONC(=O)c1ccccc1", "activity change, negative = inhibition": "0.182% (inactive)"}
{"smiles": "C=C[C@](C)(O)CC[C@@H]1[C@@]2(C)CCCC(C)(C)[C@@H]2CC[C@@]1(C)O", "activity change, negative = inhibition": "-6.08% (inactive)"}
{"smiles": "CC(=O)Nc1ccc(C)cc1", "activity change, negative = inhibition": "0.196% (inactive)"}
{"smiles": "Cc1ccc(S(=O)(=O)NC(=O)NC2CCCCC2)cc1", "activity change, negative = inhibition": "2.12% [at 53.7 µM] (inactive)"}
{"smiles": "CC[C@H]1OC(=O)[C@H](C)[C@@H](O[C@H]2C[C@@](C)(OC)[C@@H](O)[C@H](C)O2)[C@H](C)[C@@H](O[C@@H]2O[C@H](C)C[C@H](N(C)C)[C@H]2O)[C@](C)(O)C[C@@H](C)CN(C)[C@H](C)[C@@H](O)[C@]1(C)O", "activity change, negative = inhibition": "1.1% [at 53.7 µM] (inactive)"}
{"smiles": "CC[C@@H]([C@H](C)O)n1ncn(-c2ccc(N3CCN(c4ccc(OC[C@@H]5CO[C@@](Cn6cncn6)(c6ccc(F)cc6F)C5)cc4)CC3)cc2)c1=O", "activity change, negative = inhibition": "-0.536% [at 53.7 µM] (inactive)"}
{"smiles": "OC1(c2ccc(Cl)c(C(F)(F)F)c2)CCN(CCCC(c2ccc(F)cc2)c2ccc(F)cc2)CC1", "activity change, negative = inhibition": "8.02% [at 53.7 µM] (inactive)"}
{"smiles": "CCC(C)(C)C", "activity change, negative = inhibition": "4.85% (inactive)"}
{"smiles": "Nc1ccc(/C=C/c2ccc(N)cc2S(=O)(=O)O)c(S(=O)(=O)O)c1", "activity change, negative = inhibition": "2.35% [at 0.439 µM] (inactive)"}
{"smiles": "CCC(=O)Nc1cccc(N)c1", "activity change, negative = inhibition": "0.4% (inactive)"}
{"smiles": "CCN1CCN(c2cc(-c3ccc(F)cc3)c3c(n2)CCCCCC3)CC1", "activity change, negative = inhibition": "7.25% [at 23.8 µM] (inactive)"}
{"smiles": "CCN(CC)c1ccc(C(=O)c2ccccc2C(=O)O)c(O)c1", "Potency": "inactive"}
{"smiles": "O=C(O)Cc1ccc(-c2ccccc2)cc1", "activity change, negative = inhibition": "-12% [at 53.7 µM] (inactive)"}
{"smiles": "O=C(O)C1=NN(c2ccc(S(=O)(=O)O)cc2)C(=O)C1", "Potency": "inactive"}
{"smiles": "C[C@]12C=CC(=O)C=C1CC[C@@H]1[C@@H]2C(=O)C[C@@]2(C)[C@H]1CC[C@]2(O)C(=O)CO", "Potency": "inactive"}
{"smiles": "C=CC(=O)NC(C)(C)CS(=O)(=O)O", "Potency": "inactive"}
{"smiles": "CC/C=C(\\C(=O)N[C@@H]1C(=O)N2C(C(=O)OCOC(=O)C(C)(C)C)=C(COC(N)=O)CS[C@H]12)c1csc(N)n1", "Potency": "inactive"}
{"smiles": "O=C1O[C@H]([C@@H](O)CO)C(O)=C1O", "Potency": "inactive"}
{"smiles": "O=C1C=CC(=O)O1", "activity change, negative = inhibition": "2.26% (inactive)"}
{"smiles": "Nc1ncnc2c1ncn2[C@@H]1O[C@H](CO)[C@@H](O)[C@H]1O", "activity change, negative = inhibition": "2.11% [at 53.7 µM] (inactive)"}
{"smiles": "CCCCC=O", "activity change, negative = inhibition": "-0.609% (inactive)"}
{"smiles": "O=P(O)(OCc1ccccc1)OCc1ccccc1", "activity change, negative = inhibition": "0.488% (inactive)"}
{"smiles": "CC1=NN(c2ccccc2)C(=O)C1", "Potency": "5.06 µM (active) and inactive"}
{"smiles": "O=c1[nH]cnc2[nH]ncc12", "Potency": "inactive"}
{"smiles": "COC(=O)[C@H]1[C@H]2C[C@@H]3c4[nH]c5cc(OC)ccc5c4CCN3C[C@H]2C[C@@H](OC(=O)c2cc(OC)c(OC)c(OC)c2)[C@@H]1OC", "Potency": "inactive"}
{"smiles": "CCOC(=O)C1=C(C)NC(C)=C(C(=O)OC)C1c1cccc([N+](=O)[O-])c1", "note": "(stereo not given)", "activity change, negative = inhibition": "4.16% [at 53.7 µM] (inactive)"}
{"smiles": "OCC1(CO)COCOC1", "activity change, negative = inhibition": "0.0326% (inactive)"}
{"smiles": "COCCCOc1cc(C[C@@H](C[C@H](N)[C@@H](O)C[C@H](C(=O)NCC(C)(C)C(N)=O)C(C)C)C(C)C)ccc1OC", "activity change, negative = inhibition": "-5.3% [at 53.7 µM] (inactive)"}
{"smiles": "C[Si](C)(CCCN)O[Si](C)(C)CCCN", "activity change, negative = inhibition": "3.87% (inactive)"}
{"smiles": "Oc1cccc2[nH]ccc12", "activity change, negative = inhibition": "8.43% [at 53.7 µM] (inactive)"}
{"smiles": "Oc1ccc(OCc2ccccc2)cc1", "Potency": "inactive"}
